Reference: PubChem BioAssay
Activity calls are given as the source filed them.

Experiments:
[1] = small molecules captured by biotinylated probe aFSTL3 – biochemical, small-molecule microarray, fluorescence 635/667, stem cell growth factor project, primary screen (AID 1064); details: higher = more signal;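 further: measures binding of the biotinylated anti-FSTL3 antibody to printed compounds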
[2] = binders from COS7 lysate, DM2A8 probe, primary screen, torsin A project, cell lysate, small-molecule microarray, fluorescence 635/667 (AID 1065); details: higher = more signal, COS7 lysate expressing mutant human TOR1A
[3] = small molecules captured by biotinylated probe aFGF2 – biochemical, small-molecule microarray, fluorescence 635/667, stem cell growth factor project, primary screen (AID 1067); details: higher = more signal;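 further: measures binding of biotinylated aFGF2 protein to printed compounds on slides; z-score merges feature fluorescence and signal-to-noise across triplicate slides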
[4] = small molecules captured by biotinylated probe aFGF10 – biochemical, small-molecule microarray, fluorescence 635/667, stem cell growth factor project, primary screen (AID 1071); details: higher = more signal;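 further: score merges 667 nm spot intensity and signal to noise from triplicate slides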
[5] = molecular target: Neurogenic locus notch homolog protein 2 (Homo sapiens) (UniProt Q04721); assay: small molecules binding Notch2 protein – biochemical, small-molecule microarray, 635 nm fluorescence, stem cell growth factors, primary screen (AID 1073); details: higher = more signal
[6] = molecular target: Pro-neuregulin-1, membrane-bound isoform (Homo sapiens) (UniProt Q02297); assay: small molecules binding neuregulin-1 protein – biochemical, small-molecule microarray, fluorescence 635/667, psychiatric disease protein project, primary screen (AID 1075); details: NRG1 binding, 635 nm fluorescence, higher = more signal;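 further: score combines 667 nm spot fluorescence with signal to noise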
Sequence of Pro-neuregulin-1, membrane-bound isoform (Homo sapiens) (Q02297 whole entry, looked up, the tested form may be a part, canonical isoform): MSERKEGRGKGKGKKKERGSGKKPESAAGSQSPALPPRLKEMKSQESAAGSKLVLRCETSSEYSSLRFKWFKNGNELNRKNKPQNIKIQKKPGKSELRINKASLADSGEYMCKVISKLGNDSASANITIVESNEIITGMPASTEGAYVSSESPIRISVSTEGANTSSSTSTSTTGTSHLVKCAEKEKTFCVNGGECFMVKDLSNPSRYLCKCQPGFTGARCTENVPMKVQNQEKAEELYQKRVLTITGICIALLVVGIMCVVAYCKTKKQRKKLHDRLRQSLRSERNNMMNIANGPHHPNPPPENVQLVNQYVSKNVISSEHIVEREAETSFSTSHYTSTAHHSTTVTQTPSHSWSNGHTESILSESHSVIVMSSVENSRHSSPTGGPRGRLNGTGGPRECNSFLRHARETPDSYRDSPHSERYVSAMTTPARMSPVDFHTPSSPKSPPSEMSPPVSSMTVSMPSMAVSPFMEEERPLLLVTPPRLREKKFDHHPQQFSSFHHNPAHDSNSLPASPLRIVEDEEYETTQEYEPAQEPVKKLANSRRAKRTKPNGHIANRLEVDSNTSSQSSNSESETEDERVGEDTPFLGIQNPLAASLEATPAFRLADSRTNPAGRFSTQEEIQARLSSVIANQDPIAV

[7] = tested on: Neuregulin-1 EGF-like domain; assay: small molecules binding NRG1 EGF domain – biochemical, small-molecule microarray, 635 nm fluorescence, primary screen (AID 1081); details: higher = more signal;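 further: binding of the protein to compounds printed on small-molecule microarray slides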
[8] = FRG1 expression reporter modulators in myotubes – cell-based, C2C12 myotubes, firefly/Renilla luciferase, luminescence, FRG1 inhibition for FSHD, primary screen (AID 1084); details: FRG1 promoter luciferase, higher = more signal, called active from +8 up or from −8 down
[9] = small molecules captured by biotinylated probe aFST – biochemical, small-molecule microarray, fluorescence 635/667, stem cell growth factor project, primary screen (AID 1086); details: higher = more signal;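 further: score merges 667 nm fluorescence with signal-to-noise of each printed compound spot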
[10] = binders of probe aHhip on microarray, primary screen, stem cell growth factor project, biochemical, small-molecule microarray, fluorescence 635/667 (AID 1087); details: higher = more signal;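 further: score merges spot fluorescence at 667nm with spot signal to noise ratio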
[11] = tested on: PRMT1 (protein arginine N-methyltransferase 1); assay: small molecules binding arginine methyltransferase PRMT1 – biochemical, small-molecule microarray, 635 nm fluorescence, primary screen (AID 1088); details: higher = more signal;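 further: binding of Prmt1 protein to compounds spotted on small-molecule microarray slides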
[12] = growth effects on S. cerevisiae YJM789 – YJM789 clinical isolate, OD600, 24 h, basal, primary screen (AID 1089); details: higher = more signal, called active from +8 up or from −8 down;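 further: growth of clinical yeast isolate S. cerevisiae YJM 789 seeded 1000 cells per well; test concentration not given here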
[13] = S. pombe growth modifiers, basal conditions – strain 972, OD600, 24 h, no modulator, primary screen (AID 1090);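 further: basal condition with compound alone and no growth modifier present; test concentration not given here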; details: S. pombe 972 growth, higher = more signal, called active from +8 up or from −8 down
[14] = budding yeast growth modifiers under rapamycin – strain BY4716, OD600, 96 h, primary screen (AID 1091); further: test concentration not given here; details: S. cerevisiae BY4716 + rapamycin, higher = more signal, called active from +8 up or from −8 down
[15] = molecular target: Torsin-1A-interacting protein 2 (Homo sapiens) (UniProt Q8NFQ8); assay: small molecules binding lysate-expressed LULL1 – cell lysate, human LULL1 lysate, 635/667 nm fluorescence, primary screen (AID 1092); details: small-molecule microarray, hLULL1 lysate binding, 635 nm fluorescence; higher = more signal;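 further: probe is lysate of COS7 cells overexpressing human LULL1; score merges per-feature 667 nm fluorescence with signal-to-noise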
Sequence of Torsin-1A-interacting protein 2 (Homo sapiens) (Q8NFQ8 whole entry, looked up): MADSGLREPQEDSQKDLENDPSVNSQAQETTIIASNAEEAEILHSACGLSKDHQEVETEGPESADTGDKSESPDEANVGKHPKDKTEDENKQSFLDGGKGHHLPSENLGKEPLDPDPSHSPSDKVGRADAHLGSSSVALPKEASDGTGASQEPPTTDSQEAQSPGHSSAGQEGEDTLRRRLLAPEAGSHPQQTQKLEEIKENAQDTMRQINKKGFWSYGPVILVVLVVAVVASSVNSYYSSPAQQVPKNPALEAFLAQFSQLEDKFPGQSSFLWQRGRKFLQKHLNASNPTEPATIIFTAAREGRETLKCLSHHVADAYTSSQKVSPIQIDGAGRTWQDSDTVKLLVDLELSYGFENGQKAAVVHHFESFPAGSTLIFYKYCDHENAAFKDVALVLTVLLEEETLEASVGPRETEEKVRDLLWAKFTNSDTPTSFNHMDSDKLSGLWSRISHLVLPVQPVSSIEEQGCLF

[16] = optical density change of DRC41 E. coli – strain DRC41, OD650, 24 h, E. coli filamentation project, primary screen (AID 1093);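 further: MC1000 strain lacking acrAB efflux and sulA so SOS filamentation is blocked; test concentration not given here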; details: E. coli DRC41 growth, higher = more signal, called active from +8 up or from −8 down
[17] = probe aLefty2 binding to arrayed compounds – biochemical, biotinylated probe, 635/667 nm fluorescence, primary screen (AID 1094); details: small-molecule microarray, higher = more signal;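 further: score merges spot fluorescence near 667 nm with spot signal-to-noise ratio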
[18] = tested on: Noggin (protein binding on small-molecule microarray); assay: small molecules binding Noggin protein – biochemical, 635/667 nm fluorescence, primary screen (AID 1095); details: 635 nm fluorescence, higher = more signal;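 further: score merges 667 nm feature fluorescence with signal to noise over triplicate slides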
[19] = molecular target: Neurogenic locus notch homolog protein 3 (Homo sapiens) (UniProt Q9UM47); assay: small molecules binding NOTCH3 protein – biochemical, 635/667 nm fluorescence, primary screen (AID 1096); details: small-molecule microarray, 635 nm fluorescence, higher = more signal
Sequence of Neurogenic locus notch homolog protein 3 (Homo sapiens) (Q9UM47 whole entry, looked up): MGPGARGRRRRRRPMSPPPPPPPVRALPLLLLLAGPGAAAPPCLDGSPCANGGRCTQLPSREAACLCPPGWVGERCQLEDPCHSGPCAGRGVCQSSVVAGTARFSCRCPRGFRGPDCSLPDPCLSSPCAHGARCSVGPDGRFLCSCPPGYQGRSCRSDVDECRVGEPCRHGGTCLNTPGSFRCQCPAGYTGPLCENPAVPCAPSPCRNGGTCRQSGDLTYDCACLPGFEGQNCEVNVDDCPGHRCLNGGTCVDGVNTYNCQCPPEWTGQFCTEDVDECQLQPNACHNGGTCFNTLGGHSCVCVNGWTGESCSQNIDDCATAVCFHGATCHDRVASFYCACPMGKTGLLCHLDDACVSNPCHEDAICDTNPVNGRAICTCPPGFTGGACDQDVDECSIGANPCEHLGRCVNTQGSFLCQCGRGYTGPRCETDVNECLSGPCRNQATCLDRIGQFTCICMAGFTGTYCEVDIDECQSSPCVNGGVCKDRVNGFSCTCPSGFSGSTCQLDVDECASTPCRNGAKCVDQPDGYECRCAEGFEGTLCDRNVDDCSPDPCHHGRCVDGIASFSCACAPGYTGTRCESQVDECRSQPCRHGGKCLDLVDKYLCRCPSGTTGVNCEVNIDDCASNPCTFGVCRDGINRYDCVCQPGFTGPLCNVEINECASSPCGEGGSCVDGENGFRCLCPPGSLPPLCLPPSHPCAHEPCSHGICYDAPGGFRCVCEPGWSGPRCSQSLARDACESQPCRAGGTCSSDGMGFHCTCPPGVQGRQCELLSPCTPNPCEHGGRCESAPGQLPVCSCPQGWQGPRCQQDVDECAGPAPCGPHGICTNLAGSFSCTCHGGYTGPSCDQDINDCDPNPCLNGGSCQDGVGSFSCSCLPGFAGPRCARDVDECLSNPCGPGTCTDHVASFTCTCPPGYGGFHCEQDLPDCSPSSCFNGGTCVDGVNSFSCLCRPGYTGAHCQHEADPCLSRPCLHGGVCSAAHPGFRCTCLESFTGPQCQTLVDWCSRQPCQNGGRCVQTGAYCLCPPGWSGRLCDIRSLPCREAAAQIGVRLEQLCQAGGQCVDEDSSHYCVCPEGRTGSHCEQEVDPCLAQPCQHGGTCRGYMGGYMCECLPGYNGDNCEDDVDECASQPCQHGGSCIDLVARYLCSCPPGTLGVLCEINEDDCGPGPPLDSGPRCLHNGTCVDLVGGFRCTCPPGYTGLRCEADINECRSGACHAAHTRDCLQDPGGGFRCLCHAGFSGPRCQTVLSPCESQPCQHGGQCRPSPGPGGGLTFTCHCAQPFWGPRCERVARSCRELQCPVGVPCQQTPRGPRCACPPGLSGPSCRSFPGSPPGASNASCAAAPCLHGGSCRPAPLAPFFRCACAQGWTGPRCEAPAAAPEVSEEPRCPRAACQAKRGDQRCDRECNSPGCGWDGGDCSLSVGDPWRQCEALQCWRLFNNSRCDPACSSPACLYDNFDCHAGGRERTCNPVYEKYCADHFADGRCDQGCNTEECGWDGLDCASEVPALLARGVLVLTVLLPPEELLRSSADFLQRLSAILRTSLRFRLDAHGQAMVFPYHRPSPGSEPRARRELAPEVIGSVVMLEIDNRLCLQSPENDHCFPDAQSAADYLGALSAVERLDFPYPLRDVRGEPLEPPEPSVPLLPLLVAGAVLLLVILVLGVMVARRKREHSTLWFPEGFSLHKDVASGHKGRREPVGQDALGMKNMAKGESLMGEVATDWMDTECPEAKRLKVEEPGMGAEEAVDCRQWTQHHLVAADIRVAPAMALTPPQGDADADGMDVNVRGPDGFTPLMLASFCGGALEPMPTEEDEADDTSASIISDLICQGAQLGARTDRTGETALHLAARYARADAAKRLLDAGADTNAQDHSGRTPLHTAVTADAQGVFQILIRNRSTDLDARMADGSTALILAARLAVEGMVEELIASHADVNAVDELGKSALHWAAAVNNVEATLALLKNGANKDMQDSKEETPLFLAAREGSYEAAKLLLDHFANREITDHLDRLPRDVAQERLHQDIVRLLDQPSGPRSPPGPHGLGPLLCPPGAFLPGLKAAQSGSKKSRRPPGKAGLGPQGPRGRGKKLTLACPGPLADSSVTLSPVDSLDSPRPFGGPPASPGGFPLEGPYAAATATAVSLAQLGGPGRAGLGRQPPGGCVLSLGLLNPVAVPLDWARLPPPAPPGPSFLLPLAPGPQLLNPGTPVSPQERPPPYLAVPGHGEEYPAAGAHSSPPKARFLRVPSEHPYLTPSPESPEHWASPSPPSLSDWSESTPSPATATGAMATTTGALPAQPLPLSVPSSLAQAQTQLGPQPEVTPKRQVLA

[20] = probe aEGFR binding to arrayed compounds – biochemical, biotinylated probe, 635/667 nm fluorescence, primary screen (AID 1097); details: small-molecule microarray, higher = more signal;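 further: probe is a biotinylated anti-EGFR antibody binding compounds printed on slides; score combines fluorescence near 667 nm and signal to noise of each spot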

Compound	composite z-score [1]	composite z-score [2]	composite z-score [3]	composite z-score [4]	composite z-score [5]	composite z-score [6]	composite z-score [7]	z-score [8]	composite z-score [9]	composite z-score [10]	composite z-score [11]	z-score [12]	z-score [13]	z-score [14]	composite z-score [15]	z-score [16]	composite z-score [17]	composite z-score [18]	composite z-score [19]	composite z-score [20]
C=C[C@H](C)[C@@H](OC(=O)Nc1ccc(SC)cc1)c1ccc(O)c2ccccc12	-0.151	0.152	0.0111	0.358	0.68	0.423	1.43	5.42 (inactive)	0.455	-0.0994	1.28	-24.3 (active)	-20.7 (active)	-1.88 (inactive)	1.89	1.22 (inactive)	-0.0159	0.936	1.11	0.137
CC(CO)N1C(=O)[C@@H]2C3C(=O)OCCC/C=C\[C@H]3OC23C=CCN(CCN2CCOCC2)C(=O)[C@@H]13 (stereo not given in full)	-0.547	0.163	-0.139	0.38	-0.59	-0.31	0.47	-0.55 (inactive)	-0.28	-0.212	0.871	-0.321 (inactive)	-0.802 (inactive)	-0.215 (inactive)	-0.675	-0.19 (inactive)	-0.207	-0.0152	0.159	-0.187
COC(=O)C(CC#Cc1ccc2c(c1)[C@]1(C(=O)N2)[C@H](c2ccc(O)cc2)N2[C@H](c3ccccc3)[C@H](c3ccccc3)OC(=O)[C@H]2[C@@H]1C(=O)N1CCN(c2ncccn2)CC1)C(=O)OC	0.136	0.215	-0.0035	0.349	0.577	1.86	1.35	-1.36 (inactive)	0.599	0.351	1.55	1.07 (inactive)	0.516 (inactive)	1.93 (inactive)	3.21	0.248 (inactive)	0.107	0.24	0.975	0.0167
C#CCN1[C@@H](Cc2ccc(O)cc2)C(=O)O[C@H](Cc2ccccc2)[C@@H]1/C=C/C1CC1	-0.353	0.336	-0.142	0.199	-0.586	-0.37	0.207	-3.33 (inactive)	0.0959	-0.279	-0.193	-0.257 (inactive)	-4.95 (inactive)	1.09 (inactive)	0.602	-0.495 (inactive)	-0.144	-0.204	-0.139	-0.0081
CCCCN1CC=CC23O[C@@H]4C=CCCOC(=O)C4[C@H]2C(=O)N(CCCCCO)[C@@H]3C1=O (stereo not given in full)	-0.376	-0.055	-0.107	-0.0632	-1.06	-0.169	1.46	-0.834 (inactive)	-0.79	0.107	-0.726	-0.494 (inactive)	0.0411 (inactive)	0.025 (inactive)	0.905	-0.0111 (inactive)	-0.168	-0.548	-0.73	-0.0987
CC(C)(C)OC(=O)CC[C@]1(C(N)=O)N=C(c2ccc(OCCCO)cc2)O[C@H]1c1ccccc1	1.05	1.16	0.0466	0.27	1.53	2.53	1.07	-0.578 (inactive)	0.994	0.294	0.735	0.519 (inactive)	0.256 (inactive)	0.793 (inactive)	3.74	0.152 (inactive)	0.423	0.115	0.89	0.372
NCCCCCCNC(=O)[C@H]1C[C@H]2C(=O)N[C@@H](Cc3ccccc3)C(=O)N2[C@H]1c1cccc(OCCO)c1	0.135	0.537	0.0227	0.534	0.427	1.7	0.922	1.7 (inactive)	0.482	-0.0346	0.753	0.106 (inactive)	0.269 (inactive)	-0.689 (inactive)	1.66	0.524 (inactive)	0.255	0.337	0.347	0.0562
O=C1OCC=C[C@H]2OC34C=CCN(Cn5nnc6ccccc65)C(=O)[C@H]3N(CCCCCO)C(=O)[C@@H]4[C@@H]12 (stereo not given in full)	0.4	-0.629	-0.0069	-0.138	-0.637	2.53	1.16	-0.564 (inactive)	-0.779	-0.396	-0.0541	-0.314 (inactive)	0.421 (inactive)	-0.582 (inactive)	2.81	1.65 (inactive)	0.484	-0.525	-0.475	-0.108
O=C(CS)NCCCCCNC(=O)[C@H]1C[C@H]2C(=O)NCC(=O)N2[C@H]1c1cccc(OCCO)c1	0.656	-0.498	-0.0579	-0.461	-1.2	1.33	0.375	3.3 (inactive)	-0.793	-0.176	0.151	-0.881 (inactive)	0.145 (inactive)	-0.336 (inactive)	0.556	0.663 (inactive)	-0.0778	0.262	-0.154	-0.0987
O=C(CS)NCCCCCNC(=O)[C@H]1C[C@H]2C(=O)NCC(=O)N2[C@H]1c1ccc(O)cc1	0.205	0.354	-0.159	-0.583	-1.4	-0.83	-0.0307	1.41 (inactive)	-0.753	-0.204	-0.313	-2.76 (inactive)	1.02 (inactive)	-1.11 (inactive)	-1.29	0.77 (inactive)	-0.179	-0.177	-0.905	-0.132
[N-]=[N+]=NCc1ccccc1[C@H]1OC(c2ccc(OCCCO)cc2)=N[C@@]1(Cc1ccccc1)C(=O)N1CCCCC1	-0.222	0.368	0.022	0.78	1.46	0.947	1.18	-2.51 (inactive)	0.573	-0.201	1.55	-1.88 (inactive)	-0.575 (inactive)	1.32 (inactive)	3.33	1.56 (inactive)	0.0004	1.37	1.13	0.038
